Laboratory results: PubChem BioAssay (NCI)
The panel holds about 83,000 compounds, 20% with a hit somewhere; the sample as a whole holds those more often.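 For each line, cells grew in 96-well plates with the test compound present at a single concentration for 48 hours.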 Values without a mark were called inactive. Active and inactive are the calls of the source. Rule for the calls: active = growth percent below 10; inactive = the rest.

How the values were obtained:
Test in all cases: NCI-60 one-dose screen, 48 h (100 = growth as untreated, 0 = no growth, -100 = all killed)
Settings in all cases: 10 µM unless noted
[1] = tested on: NCI-H23 lung
[2] = tested on: NCI-H226 lung
[3] = tested on: NCI-H322M lung
[4] = tested on: HOP-62 NSCLC
[5] = tested on: NCI-H460 lung
[6] = tested on: HOP-92 NSCLC
[7] = tested on: NCI-H522 lung
[8] = tested on: A549/ATCC NSCLC
[9] = tested on: 786-0 renal
[10] = tested on: COLO 205 colon
[11] = tested on: DU-145 prostate
[12] = tested on: K-562 leukemia
[13] = tested on: MALME-3M melanoma
[14] = tested on: MDA-MB-231 breast
[15] = tested on: RXF 393 renal
[16] = tested on: SF-268 CNS
[17] = tested on: SF-295 CNS
[18] = tested on: SF-539 CNS
[19] = tested on: UACC-257 melanoma
[20] = tested on: M14 melanoma

| Compound | growth [1] | growth [2] | growth [3] | growth [4] | growth [5] | growth [6] | growth [7] | growth [8] | growth [9] | growth [10] | growth [11] | growth [12] | growth [13] | growth [14] | growth [15] | growth [16] | growth [17] | growth [18] | growth [19] | growth [20] |
| --- | --- | --- | --- | --- | --- | --- | --- | --- | --- | --- | --- | --- | --- | --- | --- | --- | --- | --- | --- | --- |
| COc1ccc(C2NC(=O)C(C#N)c3c2sc2c(F)cccc32)cc1 (stereo not given) | 76.3% | 60.3% | 65.3% | 46.4% | 28.6% | 54.2% | 20.1% | 42.6% | 71% | 91.6% | 67.8% | 14.1% | 47.2% | 71.2% | 55.9% | 62% | 30.5% | 39.5% | 63.9% | 33.3% |
| COc1cc2c(cc1OCCCCCOc1ccc(-n3c(C)nc4ccccc4c3=O)cc1)N=C[C@@H]1CCCN1C2=O | -20.1% (active) | 2.04% (active) | -31.2% (active) | -29% (active) | -31.2% (active) | -17.8% (active) | -33.5% (active) | 7.25% (active) | -42.5% (active) | -22.3% (active) | -25.2% (active) | -17.5% (active) | -78.9% (active) | 2.33% (active) | -73.9% (active) | -5.47% (active) | -8.19% (active) | -63% (active) | 20% | -64.3% (active) |
| CC1(C)CC[C@]2(C(=O)O)CC[C@]3(C)C(=CC[C@@H]4[C@@]5(C)C/C(=C/c6ccco6)C(=O)C(C)(C)[C@@H]5CC[C@]43C)[C@@H]2C1 | -25.6% [100 µM] (active) | -42.4% [100 µM] (active) | -48.8% [100 µM] (active) | -85.3% [100 µM] (active) | -55.9% [100 µM] (active) | -82.1% [100 µM] (active) | -39.3% [100 µM] (active) | -4.53% [100 µM] (active) | -19.5% [100 µM] (active) | -80.7% [100 µM] (active) | -45% [100 µM] (active) | 10.5% [100 µM] | -80.7% [100 µM] (active) | -77.9% [100 µM] (active) | -68.5% [100 µM] (active) | -27.2% [100 µM] (active) | -56.2% [100 µM] (active) | -83.3% [100 µM] (active) | -23.7% [100 µM] (active) | -31.5% [100 µM] (active) |
| CCN=C1C=CC(=C(c2ccc(N(CC)CC)cc2)c2ccc(N(CC)CC)cc2)c2ccccc21 | -53.5% (active) | -58.3% (active) | -38.9% (active) | -71.8% (active) | -72% (active) | -72.8% (active) | -65.5% (active) | -59.8% (active) | -64.3% (active) | -90.7% (active) | -96.5% (active) | -13.6% (active) | -82.6% (active) | -8.34% (active) | -74.4% (active) | -18.6% (active) | -80.9% (active) | -82.9% (active) | -69.9% (active) | -67% (active) |
| O=C(O)c1ccccc1C(F)(F)F | 66.7% | 89.2% | 106% | 103% | 102% | 88.2% | 72.1% | 16.1% | 96.2% | 102% | 102% | 102% | 103% | 95.3% | 102% | 96.3% | 95.6% | 93.7% | -1.89% (active) | 93.4% |
| CN(C)c1ccc(N=Nc2ccc3ccccc3c2)cc1 | 91.5% | 79.9% | 89.6% | 110% | 87.5% | 82.1% | 71.7% | 92% | 122% | 73.7% | 98.9% | 82.6% | 101% | 69.5% | 97.7% | 87.8% | 107% | 93% | 102% | 99.1% |
